# Compound activity (PubChem)
# The list is not random: actives were taken first. Their share in the collection is about 3.9%.
# FBA Mtb inh: Mtb FBA enzyme inhibitors, primary screen, biochemical, fluorescence, strain H37Rv; 360,000 tested, 2.3% active; inhibition, % at 1 µM; AID 588726, 2011; purified M. tuberculosis FBA, fluorescence read-out; in the data active = inhibition above about 27%;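 also: 0% = vehicle and 100% = reference inhibitor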
# Target sequence (P9WQA3 whole entry, looked up): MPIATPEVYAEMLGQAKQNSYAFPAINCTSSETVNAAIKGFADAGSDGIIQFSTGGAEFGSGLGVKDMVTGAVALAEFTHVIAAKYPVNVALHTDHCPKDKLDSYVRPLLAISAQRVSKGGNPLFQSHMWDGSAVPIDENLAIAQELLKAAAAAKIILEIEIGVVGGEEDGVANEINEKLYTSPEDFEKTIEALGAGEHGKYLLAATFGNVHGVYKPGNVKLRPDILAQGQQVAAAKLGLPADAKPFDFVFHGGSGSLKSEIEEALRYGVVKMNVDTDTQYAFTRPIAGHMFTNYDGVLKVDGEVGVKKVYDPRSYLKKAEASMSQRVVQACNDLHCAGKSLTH
# Vc quorum ag: inducers of Vibrio cholerae quorum light production without autoinducers, primary screen, BH1578 luxS cqsA deficient, single point; activation, % at 18.7 µM; V. cholerae BH1578 lux reporter, luminescence, 6 h; 350,000 tested, 0.16% active; in the data active = activation mostly above about 9.7%, no sharp cut-off
# GDH-TPI inh: GDH-TPI coupling enzyme inhibitors, primary screen, artefact control for M. tuberculosis FBA inhibitor project, biochemical, absorbance, full deck | GDH-TPI coupled enzyme counterscreen, NADH absorbance | inhibition, % at 4.8 µM | 360,000 tested, 1.2% active | AID 588335, 2011;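 also: 0% = DMSO wells and 100% = wells lacking the enzyme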
# CCHFV vOTU inh: CCHFV vOTU protease inhibitors, primary screen, biochemical, Pep-AMC substrate, fluorescence. inhibition, % at 11.5 µM. 370,000 tested, 0.55% active. AID 651958, 2012; also: 0% = vehicle wells with enzyme and 100% = no enzyme wells
# * = called active by the depositor; i = inactive; nt = no result given; + = active, no number. Rule as the data show it, unless noted: active = inhibition above about 30%; inactive = the rest.
SMILES,FBA Mtb inh,Vc quorum ag,GDH-TPI inh,CCHFV vOTU inh
O=C(O)CC(C(=O)NC1CCCCC1)C1CCCO1 (centres undefined),2,i,-9,-2
O=C(NCCc1ccccc1)C1CCCN(C(=O)NC2CCCCC2)C1 (centres undefined),1,i,4,-3
N=c1c(C(=O)NCC2CCCO2)cc2c(=O)n3ccccc3nc2n1Cc1ccccc1 (centres undefined),+,0,18,-375
CCOc1ccc(C2OC34CCCCC3C(C#N)(C#N)C2(C#N)C(=N)O4)cc1OC (centres undefined),75*,i,-3,nt
CCCCC1(C)OC(=O)C(=Cc2ccc(N(C)C)cc2)C(=O)O1 (centres undefined),-3,i,40*,9
Cc1cc(N/N=C/c2ccc(F)cc2)nc(-n2nc(C)cc2C)n1,17,-1,11,0
COc1ccccc1CNS(=O)(=O)c1c(C)nc2scc(C)n2c1=O,19,-1,10,-20
c1coc(C2=NC(c3ccco3)C(c3ccco3)N2)c1 (centres undefined),49*,i,1,nt
Cc1ccc(N2C(=O)c3ccccc3NC2c2ccccc2O)cc1 (centres undefined),17,i,14,-23
O=C(C1CCCN(S(=O)(=O)c2ccc(Br)s2)C1)N1CCN(c2ccccc2)CC1 (centres undefined),2,0,-11,8
Cc1ccc(NC(=O)c2cc([N+](=O)[O-])ccc2N2CCOCC2)cc1S(=O)(=O)N(C)C,-1,0,42*,1
O=C(NC1CC1)c1cc(-c2ccco2)nc2ccccc12,63*,-1,12,nt
Cc1ccc(S(=O)(=O)N(C)C)cc1NC(=S)NC12CC3CC(CC(C3)C1)C2,+,i,2,4
CNC(=O)c1cc2c(=O)n3cccc(C)c3nc2n(C(C)C)c1=N,+,i,7,-315
CCN1C=C(C(=O)OC)C(c2cccc(C)c2)C(C(=O)OC)=C1,+,0,17,-266
C=CCn1c(=N)c(C(=O)NCCCOC)cc2c(=O)n3cccc(C)c3nc21,+,7,15,-190
CCOC(=O)c1cc2c(=O)n3ccccc3nc2n(C(C)C)c1=NC(=O)c1ccncc1,123*,-3,9,-229
Cc1noc(/C=C/N(C)C)c1S(=O)(=O)N1CCCC(C(=O)NCc2cccs2)C1 (centres undefined),0,1,38*,16
C[n+]1ccccc1/C=C/c1c(F)cccc1F,-1,-1,45*,-9
COCCCN1C(=O)C(=O)/C(=C(/O)c2ccc(OC(C)C)cc2)C1c1ccc(O)c(OC)c1 (centres undefined),nt,nt,nt,23
C#CCN1CCc2onc(-c3ccc(Br)cc3)c2C1=O,nt,nt,nt,14
NC(=O)c1nc(C2CCCCC2)nc2c1[nH]c(=O)n2-c1ccc(F)cc1,6,0,2,-3
COC(=O)Cc1c(C)c2ccc(OCC(=O)N(C)C3CCS(=O)(=O)C3)cc2oc1=O (centres undefined),114*,i,17,-54
O=C(/C=C/c1cn(-c2ccccc2)nc1-c1ccc2c(c1)OCCO2)NCCO,6,0,5,2
COC(=O)c1ccc(NC(=O)Cn2cnc3c(nnn3-c3cccc(OC)c3)c2=O)cc1,5,0,8,-2
SMILES,FBA Mtb inh,Vc quorum ag,GDH-TPI inh,CCHFV vOTU inh
CCc1cc(=O)oc2cc(OC(C)=O)cc(OC(C)=O)c12,+,i,23,-238
CCOC(=O)C1CCN(C(=O)c2cc3c(ccc4ccccc43)o2)CC1,1,0,9,6
COc1ccc(C2(CCN=Cc3ccc(N(C)C)cc3)CCOC(C)(C)C2)cc1 (centres undefined),0,i,29,-4
Cc1cc(CC(=O)O)c2oc(-c3ccoc3)cc(=O)c2c1,nt,nt,nt,3
Cc1c(NC(=O)c2ccc(=O)oc2)c(=O)n(-c2ccccc2)n1C,-1,nt,33*,-2
COc1ccc2cc3cc(C(=O)NCCN4CCc5ccccc5C4)oc3nc2c1,188*,1,38*,nt
Nc1ccc(Cc2ccccn2)cc1,0,0,5,2
COc1ccc(OC)c(/C=N/NC(=O)c2cc3c(OC)cc(OC)cc3[nH]2)c1,11,0,22,4
CSc1ncccc1C(=O)OC(C)C(=O)Nc1ccc2c(c1)OCCO2 (centres undefined),0,0,7,15
COc1ccc(-c2[nH]c(-c3ccc4c(c3)OCO4)nc2-c2ccccc2)cc1,80*,i,9,-14
CN(C)C=NC(=O)c1cn(-c2ccc(F)cc2)c(=O)c2ccccc12,3,i,6,-4
CCN1c2ccccc2-c2nc3ccccc3n2C1c1ccco1 (centres undefined),+,0,9,-242
